Measured values as given in the supplement of paper PMC11732987, “Enantioselective OTUD7B fragment discovery through chemoproteomics screening and high-throughput optimisation” (Communications Chemistry, 2025).

Columns and labels:
Assay in all cases: log2 ratio of Biotin-Ahx-Ub-VS probe labelling (fragment/DMSO); higher = less target engagement (more negative = stronger competition), active = hit call of the paper (q ≤ 0.05, log2 ratio ≤ -1)
Conditions in all cases: compound concentration: 200 uM; treatment time: 3 h
[1] = biological target: USP34 (UniProt Q70CQ2)
Summary of the method: (§1)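 Labelling with Biotin-Ahx-Ub-VS (0.5 µM final, 1 h) followed a 3 h triplicate treatment of HEK293T lysate (495 µg per sample, Tris/CHAPS/IGEPAL buffer with protease inhibitors) with fragment at 200 µM or vehicle. Labelled DUBs were NeutrAvidin-enriched, digested with LysC and trypsin, and run by diaPASEF LC-MS/MS. The values, average log2 fragment/vehicle ratios by unpaired t-test, come from global-median-normalised Spectronaut label-free quantities. Proteins with ≥2 unique peptides were used.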

[2] = biological target: T1, USP36 (UniProt Q9P275)
T1 sequence (whole entry): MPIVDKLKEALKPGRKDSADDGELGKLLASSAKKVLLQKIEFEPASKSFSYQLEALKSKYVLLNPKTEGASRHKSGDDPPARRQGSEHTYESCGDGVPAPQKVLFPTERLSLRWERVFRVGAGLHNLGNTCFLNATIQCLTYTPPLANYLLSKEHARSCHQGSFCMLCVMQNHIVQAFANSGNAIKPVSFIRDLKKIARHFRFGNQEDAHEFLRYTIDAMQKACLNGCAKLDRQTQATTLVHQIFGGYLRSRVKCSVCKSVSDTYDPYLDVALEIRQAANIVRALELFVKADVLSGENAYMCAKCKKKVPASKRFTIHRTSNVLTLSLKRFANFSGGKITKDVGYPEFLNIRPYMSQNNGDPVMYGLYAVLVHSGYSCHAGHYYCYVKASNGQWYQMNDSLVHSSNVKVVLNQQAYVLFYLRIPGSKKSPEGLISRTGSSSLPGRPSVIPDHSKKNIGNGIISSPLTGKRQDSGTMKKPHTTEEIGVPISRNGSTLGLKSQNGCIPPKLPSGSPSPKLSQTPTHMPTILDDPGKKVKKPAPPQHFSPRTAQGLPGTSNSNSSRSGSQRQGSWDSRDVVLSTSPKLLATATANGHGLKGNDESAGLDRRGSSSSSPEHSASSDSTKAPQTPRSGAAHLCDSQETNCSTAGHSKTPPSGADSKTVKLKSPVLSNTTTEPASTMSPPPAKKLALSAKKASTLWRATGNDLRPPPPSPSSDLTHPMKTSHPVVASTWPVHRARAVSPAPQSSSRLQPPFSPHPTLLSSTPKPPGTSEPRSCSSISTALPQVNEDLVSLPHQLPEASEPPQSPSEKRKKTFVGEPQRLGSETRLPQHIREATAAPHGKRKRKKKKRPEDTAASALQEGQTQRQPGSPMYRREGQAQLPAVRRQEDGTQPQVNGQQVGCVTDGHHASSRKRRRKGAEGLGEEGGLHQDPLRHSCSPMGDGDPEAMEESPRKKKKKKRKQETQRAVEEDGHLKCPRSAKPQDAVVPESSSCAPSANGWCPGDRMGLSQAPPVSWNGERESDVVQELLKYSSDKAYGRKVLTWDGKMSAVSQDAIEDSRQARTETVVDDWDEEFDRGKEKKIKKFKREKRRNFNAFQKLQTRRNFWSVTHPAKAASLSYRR
Summary of the method: as §1

[3] = biological target: T2, USP38 (UniProt Q8NB14)
T2 sequence (whole entry): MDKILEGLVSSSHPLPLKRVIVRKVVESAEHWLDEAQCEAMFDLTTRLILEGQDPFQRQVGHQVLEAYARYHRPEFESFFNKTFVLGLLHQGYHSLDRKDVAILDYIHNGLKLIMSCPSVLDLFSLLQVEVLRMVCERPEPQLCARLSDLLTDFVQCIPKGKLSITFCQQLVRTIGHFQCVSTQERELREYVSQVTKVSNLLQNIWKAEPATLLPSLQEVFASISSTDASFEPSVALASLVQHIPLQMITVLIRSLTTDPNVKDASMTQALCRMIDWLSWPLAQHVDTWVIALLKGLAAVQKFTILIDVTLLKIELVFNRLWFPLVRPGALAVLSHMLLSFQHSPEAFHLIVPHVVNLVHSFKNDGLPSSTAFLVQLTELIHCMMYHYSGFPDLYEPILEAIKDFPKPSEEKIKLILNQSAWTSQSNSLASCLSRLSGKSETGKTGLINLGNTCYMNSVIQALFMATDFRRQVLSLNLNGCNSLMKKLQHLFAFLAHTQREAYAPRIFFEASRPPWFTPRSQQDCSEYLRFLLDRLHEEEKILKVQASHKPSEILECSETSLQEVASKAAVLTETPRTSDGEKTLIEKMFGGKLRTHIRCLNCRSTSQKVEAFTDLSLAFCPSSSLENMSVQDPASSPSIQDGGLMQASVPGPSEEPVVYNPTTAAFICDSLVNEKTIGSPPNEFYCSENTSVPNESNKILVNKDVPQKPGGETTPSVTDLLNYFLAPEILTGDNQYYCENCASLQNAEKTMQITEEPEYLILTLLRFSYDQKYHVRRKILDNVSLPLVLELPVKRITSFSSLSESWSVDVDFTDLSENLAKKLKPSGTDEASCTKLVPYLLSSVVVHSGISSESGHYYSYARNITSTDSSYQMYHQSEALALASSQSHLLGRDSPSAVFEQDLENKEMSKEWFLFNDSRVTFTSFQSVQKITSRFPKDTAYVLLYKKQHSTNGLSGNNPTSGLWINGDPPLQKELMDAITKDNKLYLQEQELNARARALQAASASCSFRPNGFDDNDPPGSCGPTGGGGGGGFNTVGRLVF
Summary of the method: as §1

[4] = biological target: T3, USP39 (UniProt Q53GS9)
T3 sequence (whole entry): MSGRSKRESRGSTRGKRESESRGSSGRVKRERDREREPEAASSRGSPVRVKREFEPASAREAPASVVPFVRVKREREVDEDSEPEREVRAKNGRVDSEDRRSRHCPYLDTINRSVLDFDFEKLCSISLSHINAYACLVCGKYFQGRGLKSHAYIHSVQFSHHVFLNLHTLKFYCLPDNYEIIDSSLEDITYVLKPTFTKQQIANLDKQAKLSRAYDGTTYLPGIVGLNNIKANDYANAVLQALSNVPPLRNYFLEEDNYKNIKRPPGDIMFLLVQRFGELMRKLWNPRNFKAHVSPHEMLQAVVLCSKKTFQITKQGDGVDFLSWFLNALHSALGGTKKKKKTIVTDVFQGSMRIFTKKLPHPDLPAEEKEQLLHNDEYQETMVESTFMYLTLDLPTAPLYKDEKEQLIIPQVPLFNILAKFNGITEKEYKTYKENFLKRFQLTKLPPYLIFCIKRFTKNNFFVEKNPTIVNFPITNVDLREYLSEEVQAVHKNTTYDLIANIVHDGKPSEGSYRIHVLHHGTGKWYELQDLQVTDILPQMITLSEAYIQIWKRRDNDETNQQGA
Summary of the method: as §1

[5] = biological target: T4, USP4 (UniProt Q13107)
T4 sequence (whole entry): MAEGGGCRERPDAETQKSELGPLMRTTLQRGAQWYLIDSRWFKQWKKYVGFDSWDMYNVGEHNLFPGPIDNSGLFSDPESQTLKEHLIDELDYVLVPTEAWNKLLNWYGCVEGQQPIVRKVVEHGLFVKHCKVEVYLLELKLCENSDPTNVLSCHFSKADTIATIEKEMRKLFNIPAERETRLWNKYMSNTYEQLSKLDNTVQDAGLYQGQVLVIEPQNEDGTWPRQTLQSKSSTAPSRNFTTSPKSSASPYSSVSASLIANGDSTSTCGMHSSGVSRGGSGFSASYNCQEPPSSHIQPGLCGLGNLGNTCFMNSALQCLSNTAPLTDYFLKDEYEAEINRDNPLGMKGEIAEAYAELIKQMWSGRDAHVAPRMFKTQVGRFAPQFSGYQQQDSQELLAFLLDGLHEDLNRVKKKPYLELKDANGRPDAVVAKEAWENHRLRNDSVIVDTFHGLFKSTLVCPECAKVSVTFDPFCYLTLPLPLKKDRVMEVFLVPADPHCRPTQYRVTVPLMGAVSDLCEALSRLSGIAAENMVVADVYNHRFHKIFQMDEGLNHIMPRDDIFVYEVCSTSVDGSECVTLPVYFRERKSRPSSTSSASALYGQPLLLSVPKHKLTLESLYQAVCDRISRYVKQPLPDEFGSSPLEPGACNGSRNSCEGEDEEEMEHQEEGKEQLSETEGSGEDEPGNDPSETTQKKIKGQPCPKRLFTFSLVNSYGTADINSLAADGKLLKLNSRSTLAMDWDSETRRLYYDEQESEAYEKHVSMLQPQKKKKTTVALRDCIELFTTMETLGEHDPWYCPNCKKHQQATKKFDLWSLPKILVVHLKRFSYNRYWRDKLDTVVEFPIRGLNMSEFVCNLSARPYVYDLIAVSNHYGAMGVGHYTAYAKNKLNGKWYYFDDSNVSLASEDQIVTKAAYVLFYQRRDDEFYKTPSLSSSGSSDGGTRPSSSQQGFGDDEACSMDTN
Summary of the method: as §1

Measured: log2 ratio of Biotin-Ahx-Ub-VS probe labelling

Sequence of USP34 (Q70CQ2 whole entry, the tested form may be a part): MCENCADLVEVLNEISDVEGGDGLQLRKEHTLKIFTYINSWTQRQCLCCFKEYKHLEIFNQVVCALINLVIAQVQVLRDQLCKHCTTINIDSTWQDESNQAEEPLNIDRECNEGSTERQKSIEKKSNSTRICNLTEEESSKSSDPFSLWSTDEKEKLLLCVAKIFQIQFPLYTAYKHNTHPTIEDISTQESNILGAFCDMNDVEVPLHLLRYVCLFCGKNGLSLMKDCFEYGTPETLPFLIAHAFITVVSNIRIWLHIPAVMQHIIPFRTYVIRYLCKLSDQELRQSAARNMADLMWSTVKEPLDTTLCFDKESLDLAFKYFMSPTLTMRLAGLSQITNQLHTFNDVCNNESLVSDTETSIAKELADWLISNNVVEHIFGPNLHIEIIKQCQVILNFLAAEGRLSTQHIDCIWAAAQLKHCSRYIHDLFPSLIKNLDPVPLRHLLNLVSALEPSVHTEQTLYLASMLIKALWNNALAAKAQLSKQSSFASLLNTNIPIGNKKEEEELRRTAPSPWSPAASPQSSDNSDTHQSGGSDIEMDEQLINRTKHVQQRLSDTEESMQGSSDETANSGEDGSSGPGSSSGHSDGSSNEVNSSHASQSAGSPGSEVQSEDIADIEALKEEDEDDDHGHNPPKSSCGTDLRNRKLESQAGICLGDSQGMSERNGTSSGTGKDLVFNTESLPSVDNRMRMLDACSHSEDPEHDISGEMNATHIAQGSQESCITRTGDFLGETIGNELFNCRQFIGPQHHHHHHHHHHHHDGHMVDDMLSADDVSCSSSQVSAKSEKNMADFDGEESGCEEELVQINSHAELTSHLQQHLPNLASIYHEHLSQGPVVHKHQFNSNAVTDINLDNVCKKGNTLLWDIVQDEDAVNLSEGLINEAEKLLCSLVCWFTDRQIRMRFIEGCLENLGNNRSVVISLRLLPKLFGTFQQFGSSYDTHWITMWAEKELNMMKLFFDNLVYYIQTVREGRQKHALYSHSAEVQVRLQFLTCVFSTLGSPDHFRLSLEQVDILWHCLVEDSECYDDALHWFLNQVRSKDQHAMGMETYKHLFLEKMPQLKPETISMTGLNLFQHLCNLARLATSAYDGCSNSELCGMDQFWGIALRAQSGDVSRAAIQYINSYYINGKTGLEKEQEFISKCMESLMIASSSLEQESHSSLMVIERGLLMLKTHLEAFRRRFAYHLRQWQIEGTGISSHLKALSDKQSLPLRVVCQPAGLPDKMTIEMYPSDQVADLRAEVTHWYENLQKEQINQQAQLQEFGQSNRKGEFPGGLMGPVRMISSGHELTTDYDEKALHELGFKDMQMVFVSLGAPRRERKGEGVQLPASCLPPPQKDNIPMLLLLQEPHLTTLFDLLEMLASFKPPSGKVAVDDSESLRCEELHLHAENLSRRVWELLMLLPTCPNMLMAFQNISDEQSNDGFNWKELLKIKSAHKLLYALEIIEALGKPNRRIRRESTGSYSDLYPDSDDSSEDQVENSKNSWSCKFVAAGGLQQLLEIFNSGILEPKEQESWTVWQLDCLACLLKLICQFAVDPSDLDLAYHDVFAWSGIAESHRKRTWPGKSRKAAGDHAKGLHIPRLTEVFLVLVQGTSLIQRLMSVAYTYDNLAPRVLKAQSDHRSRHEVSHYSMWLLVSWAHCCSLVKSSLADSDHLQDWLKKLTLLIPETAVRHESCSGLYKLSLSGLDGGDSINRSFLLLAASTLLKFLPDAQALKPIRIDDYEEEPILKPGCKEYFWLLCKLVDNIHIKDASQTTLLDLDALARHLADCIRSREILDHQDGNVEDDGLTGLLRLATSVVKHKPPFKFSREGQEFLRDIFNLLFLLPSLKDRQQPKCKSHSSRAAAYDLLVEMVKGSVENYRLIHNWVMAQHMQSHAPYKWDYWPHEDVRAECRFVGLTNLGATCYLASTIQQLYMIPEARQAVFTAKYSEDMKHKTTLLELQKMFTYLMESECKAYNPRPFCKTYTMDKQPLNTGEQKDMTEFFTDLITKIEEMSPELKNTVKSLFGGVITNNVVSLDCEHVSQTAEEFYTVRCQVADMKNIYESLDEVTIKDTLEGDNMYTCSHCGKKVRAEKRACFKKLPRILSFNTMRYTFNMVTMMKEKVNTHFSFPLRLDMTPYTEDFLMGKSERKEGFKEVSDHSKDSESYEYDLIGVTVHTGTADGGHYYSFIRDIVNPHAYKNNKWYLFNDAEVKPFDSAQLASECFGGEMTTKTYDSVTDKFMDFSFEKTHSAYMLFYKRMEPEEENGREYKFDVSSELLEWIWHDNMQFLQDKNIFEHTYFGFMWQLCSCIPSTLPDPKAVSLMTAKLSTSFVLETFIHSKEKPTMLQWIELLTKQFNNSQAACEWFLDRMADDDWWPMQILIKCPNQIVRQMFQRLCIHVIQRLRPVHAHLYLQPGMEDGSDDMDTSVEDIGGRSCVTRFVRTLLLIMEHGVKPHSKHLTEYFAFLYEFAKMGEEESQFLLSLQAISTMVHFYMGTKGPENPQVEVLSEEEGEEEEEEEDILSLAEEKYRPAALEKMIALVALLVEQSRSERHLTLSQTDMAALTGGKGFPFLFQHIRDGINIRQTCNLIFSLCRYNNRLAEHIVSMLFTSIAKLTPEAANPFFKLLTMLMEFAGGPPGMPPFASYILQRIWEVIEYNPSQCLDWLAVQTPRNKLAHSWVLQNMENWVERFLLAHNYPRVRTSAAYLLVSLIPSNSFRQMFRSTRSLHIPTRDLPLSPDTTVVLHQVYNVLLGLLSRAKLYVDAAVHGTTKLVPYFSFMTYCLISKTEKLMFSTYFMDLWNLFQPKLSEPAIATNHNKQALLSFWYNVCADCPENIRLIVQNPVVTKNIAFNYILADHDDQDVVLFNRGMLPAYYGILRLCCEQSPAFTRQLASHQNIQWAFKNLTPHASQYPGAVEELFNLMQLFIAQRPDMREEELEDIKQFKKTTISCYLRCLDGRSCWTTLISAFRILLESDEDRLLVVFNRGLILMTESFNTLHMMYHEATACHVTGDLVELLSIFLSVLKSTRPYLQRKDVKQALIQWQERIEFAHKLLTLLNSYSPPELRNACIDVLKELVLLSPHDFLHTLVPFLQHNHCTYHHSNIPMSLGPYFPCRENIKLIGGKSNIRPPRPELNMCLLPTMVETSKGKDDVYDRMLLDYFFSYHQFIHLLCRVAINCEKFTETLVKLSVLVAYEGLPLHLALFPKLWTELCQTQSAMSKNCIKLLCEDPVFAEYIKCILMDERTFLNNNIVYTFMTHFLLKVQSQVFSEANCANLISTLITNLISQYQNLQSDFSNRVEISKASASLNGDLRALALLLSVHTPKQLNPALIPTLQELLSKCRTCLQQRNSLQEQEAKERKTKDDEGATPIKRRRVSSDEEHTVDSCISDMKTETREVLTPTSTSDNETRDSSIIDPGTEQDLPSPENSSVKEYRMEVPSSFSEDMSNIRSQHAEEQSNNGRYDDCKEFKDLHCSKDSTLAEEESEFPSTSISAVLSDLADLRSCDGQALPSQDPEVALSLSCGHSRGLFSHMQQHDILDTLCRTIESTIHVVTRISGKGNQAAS

Cc1cccc(NC(=O)[C@@H]2CCCN2C(=O)CCl)n1
inactive: [1] 0.0425 | [2] -0.0946 | [3] -0.0719 | [4] 0.179 | [5] -0.0817
